# Compound activity (PubChem)
# In the library only some 3.1% were active in any assay of this set; here they are far more common.
# A549 viability = kills or reduces viability of A549 cells in Nrf2 counter-screen. A549 ARE-Fluc cells, CellTiter-Fluor viability, 18-24 h. Potency, µM (top dose mostly 46 µM), for inactives: top-dose activity change, negative = cytotoxicity, most hits filed as inhibitors. 390,000 tested, 0.16% active. AID 504648; note: % is set by controls: 0 for no effect and ±100 for the full control effect
#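 Cytotoxicity counterscreen: CellTiter-Fluor fluorescence was measured in A549 ARE_Fluc cells after 18-24 h of compound exposure in a concentration series. The subsequent BugLite luminescent read reports ARE-luciferase activity.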
# IDH1 R132H inh = inhibitors of human mutant IDH1 R132H; 390,000 tested, 0.093% active; Potency, µM (doses to about 76.6 µM), inactives show at the highest dose activity change, negative = inhibition, usual class: inhibitors; O75874; IDH1-R132H enzyme, NADPH consumption, diaphorase/resazurin fluorescence; note: % is set by controls: 0 for no effect and ±100 for the full control effect; nearly all actives have a fitted effect of over 65% in size
# Target sequence (O75874 whole entry R132H, stated change not applied): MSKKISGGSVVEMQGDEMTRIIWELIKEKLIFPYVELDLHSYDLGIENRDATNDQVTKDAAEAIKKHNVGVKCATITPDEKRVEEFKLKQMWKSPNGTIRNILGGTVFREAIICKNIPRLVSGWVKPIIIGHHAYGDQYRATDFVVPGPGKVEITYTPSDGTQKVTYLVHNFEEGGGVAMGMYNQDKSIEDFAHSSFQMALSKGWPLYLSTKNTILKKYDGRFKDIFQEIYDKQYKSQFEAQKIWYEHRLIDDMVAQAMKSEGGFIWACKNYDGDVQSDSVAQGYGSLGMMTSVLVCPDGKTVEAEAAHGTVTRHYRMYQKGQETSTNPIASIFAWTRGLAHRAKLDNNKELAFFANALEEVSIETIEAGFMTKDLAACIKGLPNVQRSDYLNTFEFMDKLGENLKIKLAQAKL
#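 IDH1-R132H (0.5 ug/mL) preincubated 30 min with compound, then NADPH (0.016 mM) and alpha-KG (2 mM) added; 80 min at RT, pH 7.5. Remaining NADPH coupled via diaphorase/resazurin to fluorescence (540/590 nm); concentration-response curves normalized to no-enzyme control.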
# Mito fusion yeast = mitochondrial division inhibition or fusion activation. S. cerevisiae fusion-defective mutant growth rescue, CellTiterGlo 48 h. 320,000 tested, 0.23% active. Potency, µM (highest dose often 46.1 µM), for inactives: top-dose growth rescue (activation), most hits filed as activators; note: % of control where 0% means no effect; nearly all actives have a fitted effect of over 45% in size
#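 Growth-rescue viability read-out: after 48 h at the non-permissive 37C in glycerol/ethanol YPEG, yeast mitochondrial fusion mutants are measured by CellTiterGlo luminescence; compounds (23 nl pinned per well) restoring growth score as division inhibitors or fusion activators.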
# TrxR1 substrate = is turned over as a substrate by rat TrxR1. AID 588456. Potency, µM (titrated, usually from 114 µM), inactives show at the top dose activity change, negative = substrate turnover. purified TrxR1 substrate turnover, NADPH consumption readout. 390,000 tested, 0.01% active. O89049; note: % is set by controls: 0 for no effect and ±100 for the full control effect; nearly all actives have a fitted effect of over 50% in size
#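 Rat TrxR1, dispensed at 90 nM, was prereduced with 400 uM NADPH (final) for 5 min at ~22 deg C, then incubated with compound 15 min before 400 uM selenite. A first-read NADPH fluorescence drop versus no-compound background flagged substrates.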
# TrxR1 inh = inhibitors of rat thioredoxin reductase 1 | recombinant rTrxR1, NADPH fluorescence consumption, selenite substrate | AID 588453 | 390,000 tested, 1% active | Potency, µM (titrated, usually from 114 µM), without a hit: at the highest dose activity change, negative = inhibition, hits mostly inhibitors | O89049; note: % is set by controls: 0 for no effect and ±100 for the full control effect; nearly all actives have a fitted effect of over 65% in size
#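 Rat TrxR1 (90 nM in the dispensed reagent) was pre-reduced with 400 uM NADPH for 5 min at room temperature, then incubated with compound for 15 min. After 400 uM selenite was added, NADPH fluorescence (Ex 340/Em 450 nm) was followed for 8 min.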
# Nrf2 block = blocks Nrf2 signaling. 360,000 tested, 2.1% active. A549 ARE-Fluc reporter, luciferase luminescence, 18-24 h. Potency, µM (highest dose often 46 µM), inactives show top-dose activity change, negative = inhibition, usual class: inhibitors; note: % is set by controls: 0 for no effect and ±100 for the full control effect; nearly all actives have a fitted effect of over 60% in size
#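 Nrf2 function is reported as luminescence of an ARE-controlled luciferase in A549 cells. Compounds were tested at several concentrations, and a CellTiter-Fluor read on the same wells flagged cytotoxicity.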
# * hit, by the source's call; u = inconclusive; x = not tested or not shown; ! = not active in a repeat; [ ] = another dose, or the depositor's remark. Calls come from the whole dose curve; as a rule, active = well fitted curve in the direction sought with a large enough effect; inconclusive = small, poorly fitted or top-dose-only effect, or another doubt; inactive = no such curve, though single readings can be large; an effect the other way counts as inactive or inconclusive. Potency is the fitted concentration of half-maximal effect.
SMILES,A549 viability,IDH1 R132H inh,Mito fusion yeast,TrxR1 substrate,TrxR1 inh,Nrf2 block
COc1ccc(-c2noc(COc3cc(C)ccc3C)n2)cc1OC,7%,0%,x,-4%,14%,-5%
Cc1ccc(-c2cc(-c3ccc4c(c3)NC(=O)CO4)nc3c2COc2ccccc2-3)cc1,-1%,15%,x,-3%[11.4 µM],15%,u
Cc1ccc(OCC(=O)Nc2ccc3c(c2)nc(CCN2CCN(c4ccccn4)CC2)n3C)cc1,x,3%,x,x,x,x
CCN(CC)CCNC(=O)c1cc(-c2ccc(Br)s2)nc2ccccc12,-17%,8%,-52%,17%,4%,-1%
Cc1cc2c(s1)c1cnn(Cc3cccc([N+](=O)[O-])c3)c(=O)c1n2C,11%,x,x,x,x,-17%
Cc1csc[n+]1CC(=O)c1ccccc1,x,x,x,-3%,12%,x
CCN(C(=O)Cn1nc(Cc2cccnc2)c2ccccc2c1=O)c1cc(C)ccc1C,18%,0%,x,0%,7%,18µM*
CCOc1ccc(Nc2cc(C)c(C#N)c3nc4ccccc4n23)cc1,-5%,-3%,x,-10%,-21%,3%
CC1=CC2=NC(=O)/C(=C\c3cccn3CCOc3cc(C)cc(C)c3)C(=N)N2O1,-18%,6%,20µM*,-18%,-21%,-14%
Cc1ccc(Cl)cc1NC1=C/C(=N\S(=O)(=O)c2cccs2)c2ccccc2C1=O,u,21%,-9%,-4%,-22%,16µM*
CCc1ccc(CNC(=O)c2ccc(NC(=O)N3CC(C)Sc4ccccc43)cc2)cc1 (stereo not drawn),3%,0%,x,-3%,-11%,-1%
O=C1C=C(N2CCCCC2)c2ccccc2C1=O,18µM*,26%,x,-28%[57.1 µM],-6%[57.1 µM],9.2µM*
CN1CCCc2ccccc21,x,x,x,7%,-9%,x
Cc1ccc(CNC(=O)CCC2CCCN(C(=O)c3ccc4c(c3)OCO4)C2)o1 (stereo not drawn),2%,3%,-1%,-4%,71µM*,1%
O=C(Cn1ncc(Cl)c(Cl)c1=O)NC1CCS(=O)(=O)C1 (stereo not drawn),1%,10%,-3%,-2%,13µM*,0%
COc1cc(OC)cc(C(=O)N[C@H](C(=O)Nc2nc3c(s2)CCCC3)C(C)C)c1,-17%,8%,-7%,1%,29%,23µM*
CCOC(=O)C(C(C)=O)c1c(Br)c(O)c(O)c2c(C(=O)c3ccc(C)cc3)coc12 (stereo not drawn),8.2µM*,4%,1%,4%,u,7.3µM*
Cc1ccc(S(=O)(=O)N2CCN(c3nc(-n4cncn4)nc4ccccc34)CC2)cc1,x,x,x,9%,15%,x
CCN(CC)c1ccc(C=C2SC(=S)NC2=O)cc1,u,u,x,-8%,-19%,-2%
O=C(COC(=O)c1cc([N+](=O)[O-])ccc1NCCO)Nc1ccc2c(c1)OCO2,u,16%,-3%,9%[57.1 µM],14%[57.1 µM],10µM*
O=C(CN1CCCN(Cc2ccc(F)cc2)S1(=O)=O)NCc1ccccc1Cl,6%,14%,x,4%,14%,-4%
O=C(NCC1COc2ccccc2O1)c1ccc(F)c(S(=O)(=O)N2CCOCC2)c1 (stereo not drawn),0%,10%,-6%,-9%,2%,-15%
Cc1sc(NC(=O)CN2CCOCC2)nc1-c1ccc2c(c1)CCN2S(=O)(=O)c1ccccc1,-13%,1%,5%,3%,-3%,2.6µM*
CCCOc1ccc(C(=O)NNC(=S)NC(=O)c2cccs2)cc1,-19%,2%,-11%,-15%,-24%,7.3µM*
Cc1cccc(OCc2nnc(SCC(=O)c3ccccc3)o2)c1,1%,4%,-3%,7%[57.1 µM],13%[57.1 µM],13%
SMILES,A549 viability,IDH1 R132H inh,Mito fusion yeast,TrxR1 substrate,TrxR1 inh,Nrf2 block
COc1ccc(OCC(=O)Nc2cccc(-c3nc4ccccc4s3)c2C)cc1,-23%,x,x,1%,6%,-24%
CSc1nc(N)c2ncn([C@@H]3O[C@H](COP(=O)(O)OP(=O)(O)O)C(O)[C@H]3O)c2n1 (stereo partly drawn),x,x,-58%,-3%[57.1 µM],-5%[57.1 µM],x
Cc1ccc(S(=O)(=O)c2nnn3c2nc(NCc2ccc4c(c2)OCO4)c2sccc23)cc1C,1%,0%,x,12%,17%,u
CC1=C(/C=C/C(C)=C/C=C/C(C)=C/C(=O)O)C(C)(C)CCC1,-2%,-8%,-52%,8%[57.1 µM],25µM*!,u
Cc1cc(OC(=O)c2ccccc2Cl)cc(=O)n1C,3%,2%,1%,13%[57.1 µM],-60%,8.2µM*
O=C(CCS(=O)(=O)c1ccc(Br)cc1)Nc1cc(F)ccc1F,-4%,1%,5%,-1%,35µM*,-1%
CCc1ccc2nc(N(CCCN(C)C)C(=O)c3ccc(C(=O)c4ccccc4)cc3)sc2c1,u,8%,-26%,5%,26%,13µM*
Cc1sc2ncnc(Sc3ccccc3C(=O)Nc3ccc(Br)cc3)c2c1C,0%,2%,u,-12%,3%,-24%
Cc1ccc(Nc2nc(-c3ccc(S(=O)(=O)N4CCCC4)cc3)cs2)cc1C,u,5%,0%,17%,6%,x
CC(=O)Nc1ccc(C(=O)OCc2ccc(Br)cc2)cc1,15%,1%,16µM*,-8%,-6%,-11%
CCOC(=O)c1c(-c2ccc(C)o2)csc1NC(=O)CN1CCN(CC)CC1,-1%,-5%,-3%,7%,4.5µM*,7%
COc1ccc(N2CCN(c3c4c(nc5nncn35)CCC4)CC2)cc1,2%,x,x,-2%,9%,21µM*
Cc1nn(-c2ccccc2)c(C)c1C(=O)OCC(=O)c1c(N)n(CC(C)C)c(=O)n(C)c1=O,u,2%,2%,-11%,-4%,5.8µM*
CC(C)c1ccc2[nH]c(O)c(N=NC(=O)c3cccc(S(=O)(=O)N4CCCCC4)c3)c2c1,u,1%,-2%,-11%,-6%,18µM*
CC(C)C(NS(=O)(=O)c1ccc2c(c1)oc(=O)n2C)C(=O)N1CCN(c2cccc(Cl)c2)CC1 (stereo not drawn),-15%,7%,x,5%,20%,0%
Cc1cccc(CSc2nc3c(c(-c4cccs4)c2C#N)CN(C)CC3)c1,13%,-2%,30%,-5%,u,1%
O=C(Nc1nccs1)C1CCN(S(=O)(=O)c2ccc(F)cc2)CC1,2%,3%,3%,11%,19%,11%
